# In PMC5540273 (PLoS ONE, 2017):
# Experiments:
# Details in all cases: concentration: 1 μM, replicates: in singlicate; n = 1
# [1] = tested on: T1, HASPIN
# T1 construct: gene GSG2
# [2] = tested on: HCK
# [3] = tested on: HIPK1
# [4] = tested on: HIPK2
# [5] = tested on: HIPK3
# [6] = tested on: HIPK4
# [7] = tested on: HPK1
# [8] = tested on: HUNK
# [9] = tested on: ICK
# [10] = tested on: IGF1R
# 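Note: KINOMEscan kinase panel screen.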
Compound,%Inh [1] [%],%Inh [2] [%],%Inh [3] [%],%Inh [4] [%],%Inh [5] [%],%Inh [6] [%],%Inh [7] [%],%Inh [8] [%],%Inh [9] [%],%Inh [10] [%]
O=C(Nc1n[nH]c2nc(-c3cccc(O)c3)ccc12)C1CC1 [SB-711805],45,15,57,27,31,7,0,0,53,0
Cc1ccccc1CC(=O)N1CCc2cc(-c3cn(C)c4ncnc(N)c34)ccc21 [GSK2603346],0,13,0,0,1,0,74,0,0,0
CN(c1ccc(NC(=O)N2CCN(CCCN3CCOCC3)CC2)cc1)c1ccnc(Nc2ccc(CS(C)(=O)=O)cc2)n1.Cl [GW830899],0,12,45,0,0,20,47,0,95.9,1
Cn1cc(-c2ccc3c(c2)CCN3C(=O)Cc2cc(F)cc(F)c2F)c2c(N)ncnc21 [GSK2634140],32,0,0,0,15,0,57,12,0,21
Cc1ccc(-c2ccc3occ(-c4ccc(S(C)=O)cc4)c3c2)nn1 (stereo not drawn),42,0,42,2,0,0,0,0,0,0
CN(c1ccc2c(c1)nc(NCc1ccccc1)n2C)c1ccnc(Nc2ccc(CS(C)(=O)=O)cc2)n1.Cl [GW811603],3,49,41,46,0,38,72,0,29,6
CN(c1ccc(F)c(NC(=O)c2cccc(OC(C)(C)C#N)c2Cl)c1)c1ccc2nc(NC(=O)C3CC3)sc2n1,27,90,0,0,0,0,0,1,0,0
CC(=O)Nc1cn2nc(Oc3cccc(NC(=O)c4cccc(C(F)(F)F)c4)c3)ccc2n1,0,98.2,35,0,0,19,59,43,0,8
COc1cccc2c(-c3ccncc3)c(-c3ccc(F)cc3)nn12 [GW468513],15,0,0,0,10,4,37,18,9,9
